Bioassay records from PubChem.
LYPLA2 counter: counter-screen for PME1 inhibitors: inhibitors of human LYPLA2; recombinant LYPLA2, FP-Rh probe fluorescence polarization; inhibition, % at 5.9 µM; 320,000 tested, 0.38% active; AID 2177; O95372;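 active means inhibition above the screen-wide mean plus 3 SD, limit set per campaign, cut at about 26% in these data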
Target sequence (O95372 whole entry, looked up): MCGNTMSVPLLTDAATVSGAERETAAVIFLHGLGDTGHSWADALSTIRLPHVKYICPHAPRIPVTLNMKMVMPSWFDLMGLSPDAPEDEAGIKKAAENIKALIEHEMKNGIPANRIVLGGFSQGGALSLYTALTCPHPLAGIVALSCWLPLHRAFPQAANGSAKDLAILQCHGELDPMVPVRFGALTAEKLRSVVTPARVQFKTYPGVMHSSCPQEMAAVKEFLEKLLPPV
PREPL inh: human PREPL enzyme inhibition; inhibition, % at 5.96 µM; 320,000 tested, 0.68% active; recombinant PREPL, fluorescence polarization activity-based probe; Q4J6C6
PME-1 inh: blocks human protein phosphatase methylesterase 1; Q9Y570; recombinant PME-1, FP-Rh probe fluorescence polarization; inhibition, % at 5.9 µM; 320,000 tested, 0.53% active; AID 2130;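 active means inhibition above the campaign mean of all compounds plus 3 SD, cut at about 26% in these data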;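 further: competitive labeling of PME-1 active site by serine hydrolase directed probe; inhibitors block probe labeling so polarization falls and inhibition rises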
LYPLA1 inh: LYPLA1 (human) inhibition in PME1 counter-screen | AID 2174 | inhibition, % at 5.9 µM | 320,000 tested, 0.16% active | recombinant LYPLA1, FP-Rh probe fluorescence polarization | O75608;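 active means inhibition above the mean of all tested compounds plus 3 SD, set per campaign, cut at about 14% in these data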;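 further: inhibitors block serine hydrolase probe labeling of LYPLA1 so polarization falls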
Target sequence (O75608 whole entry, looked up): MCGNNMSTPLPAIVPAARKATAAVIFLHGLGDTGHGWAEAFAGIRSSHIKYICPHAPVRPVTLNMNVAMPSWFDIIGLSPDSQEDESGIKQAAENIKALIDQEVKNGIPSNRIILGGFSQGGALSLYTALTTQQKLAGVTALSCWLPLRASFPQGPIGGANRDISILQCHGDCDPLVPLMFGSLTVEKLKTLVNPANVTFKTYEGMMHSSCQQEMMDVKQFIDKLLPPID
Fam108B inh: Fam108B inhibition, counter-screen for RBBP9 inhibitors. recombinant Fam108B, FP-Rh probe fluorescence polarization. inhibition, % at 9.51 µM. 300,000 tested, 0.33% active;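 active means inhibition above the screen mean inhibition plus 3 SD, computed separately per campaign, cut at about 18% in these data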;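 further: inhibitors lower polarization as less probe binds the enzyme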
PREPL inh cf: confirmation of human PREPL enzyme inhibitors; shares compounds with PREPL inh; recombinant PREPL, fluorescence polarization activity probe; inhibition, % at 5.96 µM; 2,000 tested, 67% active; AID 2803
A number is an active result; . = inactive; / = no result shown. A selection: hits, their analogues and other compounds. The true share with any hit is near 1.3%. Unless noted, no stated cut-off is given here; in the data, active means inhibition above about 43%; inactive means the rest.

SMILES | LYPLA2 counter | PREPL inh | PME-1 inh | LYPLA1 inh | Fam108B inh | PREPL inh cf
C#CCOCCOCCOCCNc1nc(N2CCN(C(=O)[C@H](Cc3ccc(O)cc3)n3cc([C@@H](N)C(C)CC)nn3)CC2)nc(N2CCN(C(=O)[C@H](Cc3cc4ccccc4[nH]3)n3cc([C@@H](N)CC(C)C)nn3)CC2)n1 (some centres not stated) | . | 56 | . | . | . | 48
Cc1ccc2nc3c(cc(C(=O)NCCc4ccccc4)c(=N)n3CCCN3CCOCC3)c(=O)n2c1 | . | 52.5 | . | . | . | 56.4
Cc1ccn2c(Nc3ccccc3)c(-c3ccccn3)nc2c1 | . | 66.7 | . | . | . | 63.1
CC1(c2ccccc2)NC(=O)N(CC(=O)Nc2nnc(C3CC3)s2)C1=O (configuration not stated) | . | . | . | . | . | /
COc1ccc(CCC(=O)OCC(=O)Nc2sccc2C(N)=O)cc1OC | / | 48.3 | / | / | / | .
C=C1c2cccc(O)c2C(=O)C2C(=O)[C@]3(O)C(=O)C(C(N)=O)C(=O)[C@@H](N(C)C)[C@@H]3[C@@H](O)[C@H]12 (some centres not stated) | / | 62 | / | / | / | .
CC1=NN(c2ccc(C(=O)O)cc2)C(=O)/C1=C\c1ccc(OC(=O)c2cccs2)cc1 | . | 45.3 | . | . | . | 61.5
CCOC(=O)c1c(C)[nH]c(C)c1S(=O)(=O)N(C)CC(=O)Nc1ccc(C)cn1 | . | . | . | . | . | /
COc1ccc(C)cc1Nc1n[n+](-c2ccccc2)c(-c2ccc(OC)c(OC)c2OC)s1 | . | 53.4 | . | . | . | 60.2
COc1cccc(N2CCN(Cc3nc4ccccc4c(=O)[nH]3)CC2)c1 | . | 48.5 | . | . | . | .
C#CCOCCOCCOCCNc1nc(N2CCN(C(=O)CCCCCCCCCCNC(=O)[C@H](CCCCN)n3cc(CCO)nn3)CC2)nc(N2CCN(C(=O)CCCCCCCCCCNC(=O)[C@H](CCCN=C(N)N)n3cc(C[C@@H](C)CC)nn3)CC2)n1 | . | 56.3 | . | . | . | 56.7
COc1ccc(CCNC(=O)CCS(=O)(=O)Cc2ccccc2C)cc1OC | . | . | . | . | . | /
O=c1c2c3c(sc2nc(NCCO)n1CCc1ccccc1)CCCCC3 | . | 164.1 | . | . | . | .
O=C(NCCCn1ccnc1)C1CCN(S(=O)(=O)c2cc([N+](=O)[O-])ccc2Cl)CC1 | / | 47.5 | / | / | / | .
COc1ccc2c(CC(=O)Nc3ccc(OC)c(S(=O)(=O)N4CCOCC4)c3)coc2c1 | . | . | . | . | . | /
O=C(COc1ccc2ccc(=O)oc2c1)Nc1ccc(N2CCOCC2)cc1 | . | . | . | . | . | /
O=C(CCc1nnc(CCCc2ccccc2)o1)NCC(F)(F)F | . | . | . | . | . | /
COc1ccc2c(CC(=O)Nc3ccc(N4CCOCC4)cc3)coc2c1 | . | 53.7 | . | . | . | 59.5
CC(=O)Nc1ccc(OCC(=O)Nc2ccc(Cl)c(S(=O)(=O)N3CCOCC3)c2)cc1 | / | . | / | / | / | /
C#CCOCCOCCOCCNc1nc(N2CCN(C(=O)[C@H](CCCN=C(N)N)n3cc(C(N)[C@H](C)CC)nn3)CC2)nc(N2CCN(C(=O)[C@H](CCCN=C(N)N)n3cc(C(N)[C@@H](C)CC)nn3)CC2)n1 (some centres not stated) | / | 44 | / | / | / | .
C#CCOCCOCCOCCNc1nc(N2CCN(C(=O)[C@H](Cc3cc4ccccc4[nH]3)n3cc([C@@H](N)C(C)CC)nn3)CC2)nc(N2CCN(C(=O)[C@H](CCCCN)n3cc([C@@H](N)CC(C)C)nn3)CC2)n1 (some centres not stated) | . | 46 | . | . | . | 50
CN(C)c1ccc(NC(=O)Cn2cc3c(n2)CCCC3)cc1 | . | 69.2 | . | . | . | 68.9
CC1Cc2cc(S(=O)(=O)N3CCN(c4ccc(Cl)cc4)CC3)ccc2N1C(=O)C1CC1 (configuration not stated) | . | . | . | . | . | /
COc1ccc(C)cc1Nc1n[n+](-c2ccccc2)c(-c2c(Cl)cccc2Cl)s1 | . | . | . | . | . | /
N#Cc1cccc(NC(=O)CSc2nnc(C3CC3)n2C2CC2)c1 | . | 76 | . | . | / | .
SMILES | LYPLA2 counter | PREPL inh | PME-1 inh | LYPLA1 inh | Fam108B inh | PREPL inh cf
NNC(=O)CCc1ccc(S(=O)(=O)N2CCOCC2)cc1 | . | . | . | . | . | /
COc1ccc(OC)c(NC(=O)Nc2nnc(N3CCCCC3C)s2)c1 (configuration not stated) | . | . | . | . | . | /
COc1ccc(N=Cc2nc(-c3ccco3)oc2O)cc1 | . | . | . | . | . | /
C(=N\Nc1nc2ccccc2[nH]1)/c1cccs1 | . | . | . | . | . | /
O=[N+]([O-])c1ccc(N2CCN(c3ccc(F)cc3)CC2)cc1 | . | . | . | . | . | /
COc1cccc(CNC(=O)c2cc(COc3c(F)cccc3F)on2)c1 | . | 50.2 | . | . | . | .
Cc1ccc(Nc2nc(-c3c(C)nc4ncccn34)cs2)cc1 | . | 51.0 | . | . | . | 44.7
C#CCOCCOCCOCCNc1nc(N2CCN(C(=O)CCCCCCCCCCNC(=O)[C@H](CCCCN)n3cc(C)nn3)CC2)nc(N2CCN(C(=O)CCCCCCCCCCNC(=O)[C@@H]([C@H](C)CC)n3cc(CCCCCN)nn3)CC2)n1 | . | 51.8 | . | . | . | 44.6
CN1c2ccccc2Oc2nnc(N3CCN(Cc4ccccc4)CC3)cc21 | . | 45.9 | . | . | . | .
Cc1ccn2c(Nc3ccccc3C)c(-c3ccccn3)nc2c1 | . | 51.9 | . | . | . | .
CC(NC(=O)c1ccc(C#N)cc1)C1CC2CCC1C2 (configuration not stated) | . | . | . | . | . | /
